# From PubChem BioAssay
# In the library only some 27% were active in any assay of this set; here they are far more common.
# CYP2C19 act: activators of human cytochrome P450 2C19; P33261; recombinant CYP2C19, luciferin-H EGE luminescence; hits give high values; 0 = fully inhibited enzyme, 1 = untreated enzyme; activation factor at 5 µM; 96,000 tested, under 10 active;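 active = activation factor of at least 2 at 5 µM in the primary screen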;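 also: 0 = wells with 2.5 mM tranylcypromine and 1 = vehicle-only wells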
# CYP2C9 inh: human CYP2C9 inhibition. CYP2C9 Supersomes, luciferin-H conversion, luminescence. 20% of 96,000 active. P11712. AID 777. inhibition, % at 5 µM;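 active = blocking of liver enzyme CYP2C9 beyond about 50% at 5 µM, limit read from the data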
# CYP2C9 act: increases human cytochrome P450 2C9 activity; 1.4% of 96,000 active; P11712; activation factor at 5 µM; recombinant CYP2C9, luciferin-H conversion, luminescence; hits give high values; factor 1 = untreated enzyme, 0 = blocked;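 active = activation factor of 2 or more for CYP2C9 at a 5 µM dose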;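 also: 0 = sulfaphenazole-blocked wells and 1 = vehicle-only wells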
# Cav3 T inh: blocks human Cav3.2 T-type calcium channel; B-score at 10 µM; Cav3.2-expressing cells, Fluo-4 calcium fluorescence FDSS; hits give low values; 4% of 100,000 active; AID 449739;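 active = single-dose well whose peak fluorescence ratio is a statistical outlier from its plate by either plate-standardised score or position-corrected B-score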
# CYP2C19 inhib: inhibitors of human CYP2C19 | AID 778 | 21% of 96,000 active | CYP2C19 Supersomes, luciferin-H EGE luminescence, 30 min | P33261 | inhibition, % at 5 µM;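 active = CYP2C19 inhibition above a set limit at 5 µM in the primary screen, cut at about 50% in these data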;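 also: plate controls were negative control wells for no effect and 2.5 mM tranylcypromine positive control for full effect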
# * marks the source's active call; other numbers are inactive results; / = no result shown.
SMILES,CYP2C19 act,CYP2C9 inh,CYP2C9 act,Cav3 T inh,CYP2C19 inhib
O=C(C1CC1)N1CCN=C1SCc1ccccc1,0.2,16,0.8,0.58,83*
C=CCN(CC=C)S(=O)(=O)c1ccc(NC(=S)NC(=O)Cc2ccc(OC)cc2)cc1,0.6,72*,0.3,-3.8,43
c1ccc2sc(N3CN(CCN4CCOCC4)CN(c4nc5ccccc5s4)C3)nc2c1,0.7,24,0.8,-5.7*,34
Fc1ccc(Cl)cc1/C=N/n1cnnc1SCc1ccccc1,0.3,9,0.9,-1.2,66*
CCOCCCNc1nc2ccccc2[nH]1,0.9,3,1,0.0061,7
CC(=O)NCCC(=O)Nc1sc2c(c1-c1nc3ccccc3[nH]1)CCCC2,0.6,61*,0.4,-0.71,36
CCN(CC)C(=O)COc1ccc(Br)cc1Cl,0.2,26,0.7,-1,82*
Cc1ccccc1NC(=O)CSc1[nH]c(=O)cc(C)c1C#N,0.4,81*,0.2,/,63*
CC(C)N=C(NC#N)SCc1ccccc1F,0.2,49,0.5,0.23,85*
Cn1c2c(c3ccccc31)CCSC2=O,0.8,16,0.8,0.35,24
O=S(=O)(NCc1ccncc1)c1ccc(S(=O)(=O)NCC2CCCO2)cc1 (centres undefined),0.4,89*,0.1,0.45,56*
Cc1ccc(-c2cc(C(F)(F)F)n3ncc(C(=O)N4CCCc5ccccc54)c3n2)cc1,/,/,/,-0.99,/
CC1(C)CC(=O)C2=C(C1)OC(N)=C(C#N)C2C1C=CCCC1 (centres undefined),0.7,60*,0.4,1.9,30
COCCNC(=O)c1cc2c(=O)n3cccc(C)c3nc2n(Cc2ccncc2)c1=N,0.5,39,0.6,0.49,51*
CCC(C)NC(=O)c1ccccc1NC(=O)C(C)N(c1ccccc1)S(C)(=O)=O (centres undefined),0.4,49,0.5,/,59*
Cc1ccc(-c2noc(CSc3nnc(Cc4ccccc4)n3-c3ccc(Cl)cc3)n2)cc1,0.2,84*,0.2,-5.4*,84*
COc1ccc(CNC(=O)C(C#N)c2nc3ccccc3nc2N2CCCC2)cc1 (centres undefined),0.8,24,0.8,-7.3*,16
Cc1ccc(CS/C(Nc2ccccc2C)=C(\C#N)C(=O)NCc2ccco2)c(C)c1,0.5,42,0.6,-4.6,51*
O=C(c1ccc2ccccc2c1)N1CCN(c2ccc(O)cc2)CC1,0.4,18,0.8,-1.8,62*
CCCSc1nc2c(=O)[nH][nH]c(=O)c2n1Cc1ccccc1,/,/,/,-0.11,/
O=C(OCCN1CCOCC1)c1cccs1,1,-11,1.1,-0.0058,2
CCN(CC)CCOc1ncnc2c1oc1ccccc12,0.3,43,0.6,0.69,66*
COc1cccc(/C=N\NC(=O)c2sc(N)nc2C)c1OC,1,2,1,0.68,4
C/C(N)=C(/C#N)C(=O)CSc1nnnn1-c1ccc(C)cc1C,0,31,0.7,-0.23,100*
CCC(C)NS(=O)(=O)c1ccc(NC(C)=O)cc1 (centres undefined),/,/,/,0.95,/
SMILES,CYP2C19 act,CYP2C9 inh,CYP2C9 act,Cav3 T inh,CYP2C19 inhib
CC(=O)c1c(C)[nH]c(C(=O)CSc2nnc(-c3cccs3)n2Cc2ccccc2)c1C,0.3,72*,0.3,-2.7,73*
CCOC(=O)c1cccc(NS(=O)(=O)c2ccc(NC(C)=O)cc2)c1,0,98*,0,-2.6,100*
CON(C)c1nc(Oc2ccc(=O)[nH]n2)nc(N(C)C)n1,1.2,-15,1.1,0.082,-18
Cc1ccnc(NS(=O)(=O)c2ccc(N)cc2)n1,0.8,21,0.8,-1.3,18
Cc1ccnc(SCC(=O)N2CCN(c3ccccc3)CC2)n1,/,/,/,0.94,/
CN1CCCC(n2nc(Cc3ccc(Cl)cc3)c3ccccc3c2=O)CC1 (centres undefined),/,/,/,-0.73,/
CCOC(=O)c1cc(-c2nnc(SCC(=O)Nc3ccc(F)cc3)o2)c(C)nc1C,0.8,51*,0.5,0.033,20
Cc1ccccc1NC(=O)c1cnc2ccccn2c1=O,0.8,5,1,0.82,20
N#Cc1c(N)nc2c(c1-c1cccnc1)CCCCC2,1.1,-43,1.4,1.4,-6
COC(=O)C1=C(C)NC2=C(C(=O)CCC2)C1c1cccs1 (centres undefined),0.2,76*,0.2,1.1,79*
O=C(c1ccco1)N1CCC(c2ccccc2)C1 (centres undefined),0.2,51*,0.5,0.095,78*
CC#CCCC(=O)N1C=Cc2ccccc2C1C#N (centres undefined),0.3,8,0.9,0.079,66*
O=C1Nc2ccccc2OC1CC(=O)N1CCOCC1 (centres undefined),0.9,-10,1.1,-1,8
COc1ccc(C(=O)N2CCCC2)cc1S(=O)(=O)N1CCC(C)CC1,0.5,8,0.9,1.7,47
O=C(c1ccccc1)N(Cc1ccc(F)cc1)C1CCS(=O)(=O)C1 (centres undefined),0.6,2,1,0.82,36
COc1ccccc1OCC(=O)Nc1ccc(Cl)cc1,/,/,/,-1.5,/
Cc1occc1-c1nnc(SCCCC(=O)c2ccc(F)cc2)n1C,0.3,54*,0.5,0.021,72*
Cc1ccc(Cn2nc(C)c(NC(=O)c3nn(C)cc3Cl)c2C)cc1,/,/,/,0.77,/
c1cc2[nH]snc2c2nc(C3CC3)nc12,0.7,8,0.9,-0.29,26
CC(C)CC(CO)N1CCN(C(=O)c2ccc(Cl)c(Cl)c2)CCC1=O (centres undefined),/,/,/,1.2,/
CC(C)(C)NS(=O)(=O)c1ccc2nc(NC(=O)Cc3cccs3)sc2c1,0.5,88*,0.1,-4.2*,50*
CC1(c2cc([N+](=O)[O-])cc([N+](=O)[O-])c2)CC(C)(C)N(C(=O)c2ccccc2)c2ccccc21 (centres undefined),1.1,10,0.9,0.22,-8
O=C(Nc1ccc(F)cc1)N1CCC(c2nc3c(nnn3Cc3cccc(Cl)c3)c(=O)[nH]2)CC1,0.6,66*,0.3,-0.53,35
O=C(N/N=C\c1ccc(Cl)cc1)c1sccc1-n1cccc1,0.8,4,1,-0.9,20
COc1ccc(CNC(=O)C2CCCN(S(=O)(=O)c3cc(C)ccc3OC)C2)cc1 (centres undefined),0.5,44,0.6,-3.3*,46
CCCCSc1ccc(NC(=O)c2cccnc2)cc1,0.8,49,0.5,-1.2,23
O=S(=O)(c1ccc(Oc2ccc(Cl)cc2)c(S(=O)(=O)N2CCCCC2)c1)N1CCCCC1,0.9,39,0.6,-3.5*,8
